Sm TGR inh: qHTS Assay for the Inhibitors of Schistosoma Mansoni Peroxiredoxins; Potency, µM (doses to about 114 µM), inactives show at the top dose activity change, negative = inhibition, most hits filed as inhibitors; Schistosoma mansoni thioredoxin glutathione reductase (TGR), Q962Y6; purified TGR, DTNB reduction, TNB absorbance 405 nm; 360,000 tested, 3% active; active = well fitted inhibition curve with a large enough effect; inconclusive = small, poorly fitted or top-dose-only effect; inactive = no such curve, though single readings can be large or run the other way; also: potency is read from the fitted curve at half-maximal effect; % is scaled to controls: 0 for no effect and ±100 for the full control effect; nearly all actives have a fitted effect of over 60% in size
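TGR 20 nM + NADPH 100 uM (dispensed conc.), cpd preinc 15 min RT; start with NADPH (500 uM addition) then DTNB (15 mM addition). Kinetic TNB absorbance, 405 nm filter. Four-parameter Hill fit across titration.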
Shiga inhibitor: A qHTS for Small Molecule Inhibitors of Shiga Toxin | inhibition, % at 38.7 µM | Vero cells, Shiga toxin protein synthesis inhibition reporter | 290,000 tested, 9.2% active; in the data active = inhibition mostly above about 28%, no sharp cut-off; inactive = mostly below about 43%; also: 0% is about no effect
FMDV inh: High Throughput Screening for Foot and Mouth Disease Virus Antivirals | FMDV antiviral cell-based qHTS | Potency, µM (highest dose often 57.9 µM), inactives show top-dose activity change, negative = inhibition, actives largely listed as inhibitors | 410,000 tested, 1.2% active | AID 1159524, 2015; calls by dose curve; tested in HEK293T cells; also: read-out not given here; potency is read from the fitted curve at half-maximal effect; % is scaled to controls: 0 for no effect and ±100 for the full control effect; nearly all actives have a fitted effect of over 45% in size
CHX counter: Cycloheximide Counterscreen for Small Molecule Inhibitors of Shiga Toxin. 300,000 tested, 12% active. max response, %. cell reporter, cycloheximide protein synthesis inhibition counterscreen. AID 2314, 2010; in the data active = max response mostly above about 13%, no sharp cut-off; inactive = mostly below about 14%; also: read at 38.3 µM for the half of the compounds with a filed dose; 0% is about no effect
* hit, by the source's call; ? = inconclusive; / = no result shown. A selection: hits, their analogues and other compounds. The true share with any hit is near 12%.

SMILES | Sm TGR inh | Shiga inhibitor | FMDV inh | CHX counter
Cc1ccccc1OCCSc1nc2ccc(NC(=O)c3cccc(F)c3)cc2s1 | 0% | / | -4% | /
CCOC(=O)c1cc2c(=O)n3ccccc3nc2n(CCCOC)c1=NC(=O)c1cc2ccccc2o1 | 3% | / | 1% | /
CCOC(=O)c1c(-c2ccccc2)csc1NC(=O)c1nc(SCC)ncc1Cl | -1% | / | -19% | /
O=C(COC(=O)c1ccc2c(c1Cl)C(=O)c1ccccc1C2=O)NC1CCCCC1 | 1% | 3 | -7% | -3
CCOc1ccc(N2C(=O)CC(Sc3nc(C)cc(C)n3)C2=O)cc1 (configuration not stated) | -7% | -2 | / | 6
O=C(CN1C(=O)C2(SCC(=O)N2c2cccc(F)c2)c2ccccc21)NCCc1ccccc1 (configuration not stated) | -3% | / | 1% | /
CNC(=S)NNC(=O)c1cn(C)nc1C | 6% | 22 | 4% | 0
COC(=O)CSc1nc(N)c(C#N)c(-c2ccco2)c1C#N | ? | -20 | -22% | 7
Cc1ccc(CNC(=O)CCCn2c(=O)c3ccccc3n(Cc3ccccc3Cl)c2=O)cc1 | -1% | / | -6% | /
O=C1NN(c2ccc(F)cc2)C(=O)/C1=C\C=C\c1ccco1 | ? | 9 | -4% | -2
Cc1ccc(NC(=O)Cn2ccc(=O)[nH]c2=O)cc1 | 9% | 41 | 31% | 30*
COc1cc(-c2nnn(CC(=O)NC3CCS(=O)(=O)C3)n2)ccc1OCc1ccccc1 (configuration not stated) | ? | 44* | 49% | 17*
O=C(Nc1ccc(Br)cc1)C1CCCC1 | 0% | 6 | 12% | 6
CC(C)(C)c1ccc(O)c(/C=N\O)c1 | 1% | 53* | 40% | 18*
COc1cccc(-c2cc(C(=O)N3CCOCC3)no2)c1 | -1% | 41 | -1% | 40*
Cc1c(OCc2ccccc2)cccc1OCc1ccccc1 | -2% | 18 | 37% | 21*
COc1ccccc1Nc1nn2c(=O)c3ccc(C(=O)NCCc4ccccc4)cc3nc2s1 | 1% | / | ? | /
CCN(CC)c1ccc(/C=N/Nc2nc3ccccc3[nH]2)c(O)c1 | -2% | 100* | -26% | 52*
CCCCn1c(CN2CCN(c3ccc(F)cc3)CC2)nc2c1c(=O)n(C)c(=O)n2C | 4% | 79 | ? | 30*
Cc1cccc(NC(=O)C(=O)NCCc2csc(-c3ccc(F)cc3)n2)c1C | 5% | / | -18% | /
CC(=O)Nc1sc(N/N=C\c2ccco2)nc1-c1cccs1 | ? | 33 | 3% | 12*
C=C1CCN(C(CC(C)C)C(=O)NCc2ccc(OC)cc2)S(=O)(=O)c2ccccc21 (configuration not stated) | / | -2 | / | -3
O=S(=O)(c1ccc2c(c1)OCCO2)N1CCC(c2nc3ccc(Cl)cc3[nH]2)CC1 | 1% | 6 | 14µM* | -1
CC(C)(C)OC(=O)N(c1cccc2cccnc12)S(=O)(=O)c1ccccc1Br | / | -9 | / | 9
O=C(CCNC(=O)c1ccccc1Cl)Nc1nc2ccccc2[nH]1 | / | / | 32% | /
SMILES | Sm TGR inh | Shiga inhibitor | FMDV inh | CHX counter
CCc1cc(C(=O)NNC(=S)Nc2ccccc2C)cs1 | -8% | 96* | 52% | 38*
COc1cc(SC)ccc1C(=O)N1CCN(c2ccccc2OC)CC1 | / | 9 | -1% | -6
COc1ccc(/C=N/N2C(=N)SCC2=O)cc1 | 5% | 29 | 0% | 14*
Cc1ccc(Cl)cc1N1CCN(C(=O)c2cn(C)c3ccc(S(=O)(=O)N4CCC(C)CC4)cc3c2=O)CC1 | 4% | / | -16% | /
O=C(Nc1cc(F)ccc1F)c1ccc2c(c1)nnn2C1CCCC1 | -5% | / | 44% | /
CC(C)c1ccc(OCC(=O)N(c2ccccn2)C2CCCCC2)cc1 | -2% | 19 | -8% | 17*
Cc1cccc(NC(=O)Cn2c(=O)c3cccn3c3ccccc32)c1C | -2% | / | -9% | /
COCCn1c(=O)c(-c2ccccc2)nc2cnc(Nc3ccccc3)nc21 | / | / | -20% | /
CCc1ccccc1NC(=O)Cn1c(=O)n(Cc2ccc(OC)cc2)c(=O)c2oc3ccccc3c21 | 1% | / | -1% | /
O=C1CCC(C(=O)N2CCSCC2)CN1CCc1ccccc1 (configuration not stated) | -6% | 23 | -5% | 2
CCOc1ccc(-c2cn3c(n2)sc2cc(C(=O)NCCC4=CCCCC4)ccc23)cc1 | -6% | / | 16% | /
CC(=O)Oc1ccccc1C(=O)C=Cc1cccc([N+](=O)[O-])c1 | / | / | 28µM* | /
O=C(CSc1c2c(nc3ccc(Cl)cc13)CCCC2)N1CCN(c2cccc(Cl)c2)CC1 | -4% | / | ? | /
Cc1ccc(OCc2nc(C#N)c(N3CCCCC3)o2)cc1 | 25% | 14 | 10% | 18*
Cc1cc(OCC(=O)O/N=C(\N)c2ccccc2)cc(C)c1Cl | -20% | 9 | / | 5
CC1=C(C(=O)Nc2ccccc2C)C(c2ccccn2)n2nc(SCc3ccccc3F)nc2N1 (configuration not stated) | 1% | / | -2% | /
Cc1cc(NC(=O)c2noc3c2CCCC3)no1 | -4% | 31* | 52% | 22*
COC(=O)Nc1nnc(-c2ccco2)s1 | ? | 29 | 9% | 12*
COC(=O)/C(=C/c1ccco1)NC(=O)c1ccc(Br)o1 | 22µM* | 8 | 28% | 10
COc1ccc(OC)c2sc(NC(=O)CCS(=O)(=O)c3ccccc3)nc12 | / | / | -10% | /
CCSc1nc2c(c(=O)[nH]c(=O)n2C)n1CC(O)COc1ccc(Cl)cc1 (configuration not stated) | 0% | / | -17% | /
COc1ccc(-n2ncc3c(N4CCN(c5cccc(C)c5)C(C)C4)ncnc32)cc1 (configuration not stated) | 0% | / | 20µM* | /
O=C(c1cc(-c2ccccc2)nc2ccccc12)N1CCCC1 | 12% | 1 | -3% | -6
O=C(CN1CCN(S(=O)(=O)c2ccc(Br)cc2)CC1)c1ccc(O)c(O)c1 | 14µM* | -5 | -21% | 5
Nc1nonc1-c1noc(CCCCCN2C(=O)c3ccccc3C2=O)n1 | 5% | 148* | 0% | 75*
SMILES | Sm TGR inh | Shiga inhibitor | FMDV inh | CHX counter
CCOC(=O)CN1C(=O)S/C(=C/c2ccc(N3CCCCC3)o2)C1=O | -9% | -17 | -6% | 2
CCCOC(=O)c1ccc(NC(=O)C2CC(=O)N(c3ccc(C)cc3)C2)cc1 (configuration not stated) | 11% | / | -22% | /
Cn1cc([N+](=O)[O-])c(C(=O)Nc2ccc(-c3nc4ccccc4o3)cc2)n1 | -1% | 69* | -43% | 39*
Cc1ccccc1C(=O)OCC(=O)N(C)c1ccccc1 | -5% | 31 | 57% | 24*
Brc1ccc(-c2ncc3ccccn23)cc1 | 28µM* | 88* | 27% | 60*
O=C(NC1CC1)C1CCN(c2nc3ccccc3s2)CC1 | 0% | 63* | 14% | 23*
COc1ccccc1-n1cc(CN2CCC3(CCC(CNC(=O)c4ccccc4)O3)CC2)cn1 (configuration not stated) | / | / | 16% | /
